Records with an inconclusive call do not appear. Activity calls are given as the source filed them. Unless noted, the call rests on the fitted dose curve; in most records, active means well fitted curve in the direction sought with a large enough effect in the repeat runs; inconclusive means weak or mixed curves; inactive means no such curve, though single readings can be large; an effect the other way counts as inactive or inconclusive.
Key:
[1] = qHTS assay to identify small molecule antagonists of the estrogen related receptor (ERR) signaling pathway from Tox21 library - cell viability counter screen (AID 1224834); further: nearly all actives have a fitted effect of over 30% in size; further: potency means the concentration at half of the fitted maximal effect
Summary of the method: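 Multiplexed viability counter screen in ERR cells: 17.5 h compound exposure at 37 C, CellTiter-Fluor added, 30 min at 37 C/5% CO2, fluorescence read.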

[2] = target: Luciferin 4-monooxygenase (Photinus pyralis) (UniProt P08659); experiment: qHTS assay to identify small molecule inhibitors of firefly luciferase (AID 1224835); further: series mostly up to about 120 µM; nearly all actives have a fitted effect of over 25% in size
Summary of the method: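 Biochemical qHTS: compounds run as interplate titrations against purified firefly enzyme, with D-luciferin and ATP each at its KM concentration. Light output recorded by CCD imaging.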

[3] = qHTS assay to identify small molecule agonists of the constitutive androstane receptor (CAR) signaling pathway - cell viability counter screen (AID 1224836); further: nearly all actives have a fitted effect of over 45% in size; further: potency means the concentration at half of the fitted maximal effect; on viability change, negative = cytotoxic: series mostly up to about 92 µM
Summary of the method: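 Counter screen multiplexed with the CAR reporter readout: HepG2 cells co-transfected with hCAR and the CYP2B6-2.2kb construct receive a 15-concentration compound series and 0.75 uM PK11195 (final), then CellTiter-Fluor fluorescence is read after 23 h.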

[4] = qHTS assay to identify small molecule antagonists of the constitutive androstane receptor (CAR) signaling pathway - cell viability counter screen (AID 1224837); further: nearly all actives have a fitted effect of over 45% in size; further: potency means the concentration at half of the fitted maximal effect; on activity change, negative = cytotoxicity: series mostly up to about 92 µM
Summary of the method: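 Read-out: CellTiter-Fluor fluorescence after 23 hr at 37 C/5% CO2. Cells: HepG2 double-stable for hCAR and CYP2B6-2.2kb. Compounds tested at 15 concentrations in the presence of CITCO, final concentration 50 nM.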

[5] = target: Nuclear receptor subfamily 1 group I member 3 (Homo sapiens) (UniProt Q14994); experiment: qHTS assay to identify small molecule antagonists of the constitutive androstane receptor (CAR) signaling pathway (AID 1224838);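 further: HepG2 cells stably expressing hCAR with CYP2B6 luciferase reporter stimulated by CITCO; nearly all actives have a fitted effect of over 40% in size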
Summary of the method: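 Read-out: ONE-Glo luciferase luminescence after 30 min at room temperature. HepG2-CYP2B6-hCAR double-stable cells, compounds in 15-point titration plus 50 nM CITCO final, 24 h at 37 C/5% CO2.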

[6] = target: Nuclear receptor subfamily 1 group I member 3 (Homo sapiens) (UniProt Q14994); experiment: qHTS assay to identify small molecule agonists of the constitutive androstane receptor (CAR) signaling pathway (AID 1224839); further: series mostly up to about 92 µM; nearly all actives have a fitted effect of over 15% in size
Summary of the method: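 A 15-concentration quantitative screen uses HepG2 cells co-transfected stably with human CAR and CYP2B6-2.2kb reporter. Treatment lasts 24 h with 0.75 uM PK11195 final present; ONE-Glo luminescence is the signal.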

[7] = target: Thyrotropin receptor (Homo sapiens) (UniProt P16473); experiment: qHTS assay to identify small molecule agonists of the thyroid stimulating hormone receptor (TSHR) signaling pathway (AID 1224843; calls by dose curve; further: nearly all actives have a fitted effect of over 45% in size)
Summary of the method: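 HEK293/TSHR, 800 cells/well; cpd 30 min RT; add cAMP-d2 + anti-cAMP-cryptate, 1 h RT; fluorescence read on plate reader. 15-pt titration, n=3.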

[8] = qHTS assay to identify small molecule antagonists of the estrogen related receptor signaling pathway with the pleiotropic PPARgamma coactivator (PGC) from Tox21 10K library - cell viability counter screen (AID 1224840; active means well fitted cell-killing curve with a large enough effect in the repeat runs, not every such curve was filed as active; further: nearly all actives have a fitted effect of over 40% in size)
Summary of the method: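 Fluorescence read-out of CellTiter-Fluor viability reagent, added after cells had been exposed to compound in DMSO for 17.5 h at 37 C; 30 min development at 37 C/5% CO2. Cells: PGC/ERR line, 2,000/well.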

[9] = qHTS assay to identify small molecule antagonists of the estrogen related receptor signaling pathway with the pleiotropic PPARgamma coactivator (PGC) from Tox21 10K library (AID 1224841; call rule not given here; further: series mostly up to about 92 µM; actives are mostly falling curves and most rising ones were filed inactive; nearly all actives have a fitted effect of over 50% in size)
Summary of the method: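 Luminescence read-out (One-Glo luciferase reagent, 30 min at room temperature) from PGC/ERR cells exposed to DMSO-dissolved test compounds for 18 h at 37 C; cells, 2,000 per well, had been preincubated 6 h before compound transfer.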

[10] = qHTS assay to identify small molecule agonists of the estrogen related receptor signaling pathway with the pleiotropic PPARgamma coactivator (PGC) from Tox21 10K library (AID 1224842); further: nearly all actives have a fitted effect of over 15% in size
Summary of the method: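 PGC/ERR reporter cell line, 2,000 cells per well, incubated 6 h at 37 C before 23 nL compound in DMSO was added. After 18 h at 37 C, One-Glo luminescence read following 30 min at room temperature.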
On the % scale 0 is the no-effect control and ±100 the full control effect.

Chain of Thyrotropin receptor (Homo sapiens) (P16473 whole entry, looked up): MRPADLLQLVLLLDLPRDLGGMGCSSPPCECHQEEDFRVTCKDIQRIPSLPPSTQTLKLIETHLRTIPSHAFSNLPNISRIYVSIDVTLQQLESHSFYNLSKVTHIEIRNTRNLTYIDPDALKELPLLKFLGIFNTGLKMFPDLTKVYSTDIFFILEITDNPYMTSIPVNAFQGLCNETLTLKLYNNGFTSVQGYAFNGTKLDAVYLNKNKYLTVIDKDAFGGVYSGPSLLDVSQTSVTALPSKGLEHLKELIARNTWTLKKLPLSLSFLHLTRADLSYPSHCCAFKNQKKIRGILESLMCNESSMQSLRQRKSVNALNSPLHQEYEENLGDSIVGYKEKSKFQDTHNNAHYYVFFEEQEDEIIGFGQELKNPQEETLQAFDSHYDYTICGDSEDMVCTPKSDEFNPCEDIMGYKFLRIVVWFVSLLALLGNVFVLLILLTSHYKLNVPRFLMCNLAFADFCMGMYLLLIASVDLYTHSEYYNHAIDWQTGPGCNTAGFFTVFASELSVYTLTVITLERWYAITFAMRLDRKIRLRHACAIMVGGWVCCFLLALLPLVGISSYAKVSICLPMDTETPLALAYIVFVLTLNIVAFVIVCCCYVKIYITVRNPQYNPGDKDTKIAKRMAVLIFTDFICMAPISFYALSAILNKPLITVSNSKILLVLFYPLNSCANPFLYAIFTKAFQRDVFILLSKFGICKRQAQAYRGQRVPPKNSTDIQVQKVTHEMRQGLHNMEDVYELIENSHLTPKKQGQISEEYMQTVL
Chain of Luciferin 4-monooxygenase (Photinus pyralis) (P08659 whole entry, looked up): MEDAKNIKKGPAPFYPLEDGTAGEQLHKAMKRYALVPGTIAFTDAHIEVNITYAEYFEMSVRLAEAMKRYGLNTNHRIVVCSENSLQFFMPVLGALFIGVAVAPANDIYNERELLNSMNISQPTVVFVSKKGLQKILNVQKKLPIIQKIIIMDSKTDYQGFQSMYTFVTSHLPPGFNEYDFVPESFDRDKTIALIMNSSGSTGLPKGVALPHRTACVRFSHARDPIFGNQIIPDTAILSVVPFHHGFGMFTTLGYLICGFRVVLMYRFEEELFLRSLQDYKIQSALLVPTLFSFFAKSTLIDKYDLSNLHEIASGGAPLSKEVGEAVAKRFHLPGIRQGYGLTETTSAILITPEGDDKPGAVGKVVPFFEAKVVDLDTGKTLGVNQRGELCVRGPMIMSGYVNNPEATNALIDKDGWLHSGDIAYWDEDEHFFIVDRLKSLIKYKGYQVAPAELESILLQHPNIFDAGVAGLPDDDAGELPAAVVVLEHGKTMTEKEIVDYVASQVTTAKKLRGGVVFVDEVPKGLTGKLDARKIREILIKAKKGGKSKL
Chain of Nuclear receptor subfamily 1 group I member 3 (Homo sapiens) (Q14994 whole entry, looked up): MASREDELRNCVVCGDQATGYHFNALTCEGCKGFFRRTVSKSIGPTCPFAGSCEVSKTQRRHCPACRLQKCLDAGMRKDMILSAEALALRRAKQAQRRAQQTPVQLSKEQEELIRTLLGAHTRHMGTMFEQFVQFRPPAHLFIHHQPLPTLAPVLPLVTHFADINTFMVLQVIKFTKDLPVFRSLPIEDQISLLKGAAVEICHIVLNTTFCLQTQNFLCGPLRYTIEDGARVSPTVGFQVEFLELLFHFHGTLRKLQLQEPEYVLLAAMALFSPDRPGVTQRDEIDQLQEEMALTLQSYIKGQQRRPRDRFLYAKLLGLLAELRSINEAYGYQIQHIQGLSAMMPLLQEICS

NCc1ccccc1Sc1ccccc1CO
inactive: Potency [1] | Potency [2] | Potency [3] | Potency [4] | Potency [5] | Potency [6] | Potency [7]

CN1C[C@H]2c3ccccc3Oc3ccc(Cl)cc3[C@@H]2C1
inactive: Potency [1] | Potency [2] | Potency [3] | Potency [4] | Potency [5] | Potency [8] | Potency [9] | Potency [10] | Potency [7]

ClCCOCCOCCCl
inactive: Potency [1] | Potency [2] | Potency [3] | Potency [4] | Potency [8] | Potency [9] | Potency [10] | Potency [7]

COc1ccc2cccc(CCNC(C)=O)c2c1
inactive: Potency [1] | Potency [2] | Potency [3] | Potency [4] | Potency [5] | Potency [8]

C=C(C)C(=O)OCCOCC
inactive: Potency [1] | Potency [2] | Potency [3] | Potency [4] | Potency [5] | Potency [8]

OCc1cc(C(O)CNCCCCCCOCCCCc2ccccc2)ccc1O (stereo not drawn)
inactive: Potency [2] | Potency [8] | Potency [9] | Potency [10]
active: Potency [1] 10.6 µM | Potency [3] 10.6 µM | Potency [4] 13.3 µM

CC(C)=CCC/C(C)=C/CC/C(C)=C/CO
inactive: Potency [1] | Potency [2] | Potency [3] | Potency [4] | Potency [5] | Potency [8] | Potency [7]

CCNc1cc(O)ccc1C
inactive: Potency [1] | Potency [2] | Potency [3] | Potency [4] | Potency [5] | Potency [8] | Potency [9] | Potency [10]

CCOCC(O)COc1ccc(NC(=O)CC[S+](C)C)cc1 (stereo not drawn)
inactive: Potency [1] | Potency [2] | Potency [3] | Potency [4] | Potency [5] | Potency [7]

C[N+]1(CC2COC(c3ccccc3)(C3CCCCC3)O2)CCCCC1 (stereo not drawn)
inactive: Potency [1] | Potency [2] | Potency [3] | Potency [4] | Potency [6] | Potency [8] | Potency [10] | Potency [7]

CC(COCCO)OCCO (stereo not drawn)
inactive: Potency [1] | Potency [2] | Potency [3] | Potency [4] | Potency [8] | Potency [9] | Potency [10] | Potency [7]

CCCCCCCC#N
inactive: Potency [1] | Potency [2] | Potency [3] | Potency [4] | Potency [8] | Potency [9] | Potency [10] | Potency [7]

NC(N)=NCCC[C@H](N)C(=O)O
inactive: viability change, negative = cytotoxic [1] 3.84% [at 8.39 µM] | activity change, negative = inhibition [2] 0.418% [at 10.5 µM] | viability change, negative = cytotoxic [3] 0.813% [at 8.39 µM] | activity change, negative = cytotoxicity [4] -4.98% [at 8.39 µM] | viability change, negative = cytotoxic [8] -6.77% [at 8.39 µM] | activity, negative = inhibition [9] -5.77% [at 8.39 µM] | activation [10] -1.51% [at 8.39 µM] | activation [7] -0.151% [at 8.39 µM]

CC(CSC(=O)c1ccccc1)C(=O)N1C[C@@H](Sc2ccccc2)C[C@H]1C(=O)O (stereo partly drawn)
inactive: viability change, negative = cytotoxic [1] 7.27% [at 19 µM] | activity change, negative = inhibition [2] 0.3% [at 23.6 µM] | viability change, negative = cytotoxic [3] 5.15% [at 19 µM] | activity change, negative = cytotoxicity [4] 0% [at 19 µM] | viability change, negative = cytotoxic [8] 17.4% [at 19 µM] | activity, negative = inhibition [9] 1.67% [at 19 µM] | activation [10] 0.512% [at 19 µM] | activation [7] -0.691% [at 19 µM]

N=c1ccn2c(n1)O[C@H]1[C@H](O)[C@@H](CO)O[C@H]12
inactive: Potency [1] | Potency [2] | Potency [3] | Potency [4] | Potency [8] | Potency [9] | Potency [10] | Potency [7]

C/C(=C(\CCOP(=O)(O)O)SC(=O)c1ccccc1)N(C=O)Cc1cnc(C)nc1N
inactive: viability change, negative = cytotoxic [1] 0.62% [at 8.39 µM] | activity change, negative = inhibition [2] 0.277% [at 10.5 µM] | viability change, negative = cytotoxic [3] -1.07% [at 8.39 µM] | activity change, negative = cytotoxicity [4] 5.24% [at 8.39 µM] | activity, negative = inhibition [5] -18% [at 8.39 µM] | activation [7] -3.96% [at 8.39 µM]
